High-throughput results deposited in PubChem BioAssay by National Center for Advancing Translational Sciences (NCATS).
In the library only some 0.59% were active in any assay of this set; here they are far more common.
Chronic BCR inh: inhibitors of chronic active B-cell receptor signaling; ABC-DLBCL IkBa-CBG/CBR reporter, luminescence ratio, 4 h; Potency, µM (doses to about 46.1 µM), inactives show top-dose activity change, negative = inhibition, usual class: inhibitors; actives 0.05% (n = 340,000); AID 493014; active means well fitted inhibition curve with a large enough effect in the signal ratio, with a control signal flat, not every such curve was filed as active; inconclusive means small, poorly fitted or top-dose-only effect, or effect the other way, or a change in a side signal; the % refers to the signal ratio;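 further: potency means the concentration at half of the fitted maximal effect; plate controls were basal doxycycline-induced cells for no effect and cells given 10 µM MG132 for full effect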
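TMD8 ABC-DLBCL cells carrying doxycycline-inducible green luciferase fused to IkappaBalpha plus unfused red luciferase were exposed to compounds (up to 46 uM) for 4 hrs at 37C. Activity came from the overlap-corrected green/red luminescence ratio.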
B2AR arrestin: agonists driving beta-arrestin recruitment to human beta2-adrenergic receptor; P07550; beta-arrestin recruitment to beta2AR, cell-based reporter; Potency, µM (series often up to 46.1 µM), for the others: at the top dose activation, most hits filed as activators; actives 0.02% (n = 330,000); AID 492947;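 further: potency means the concentration at half of the fitted maximal effect; 0% = DMSO controls and full agonism = EC100 isoproterenol or metaproterenol; nearly all actives have a fitted effect of over 65% in size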
RXFP1 ag: activates the human relaxin receptor RXFP1. Q9HBX9. HEK293T-RXFP1 cAMP TR-FRET, 30 min; response scale: percent of porcine relaxin response, buffer zero. Potency, µM (top dose mostly 57.5 µM), for inactives: at the top dose activation, most hits filed as activators. actives 0.3% (n = 370,000). AID 2676; further: potency means the concentration at half of the fitted maximal effect; nearly all actives have a fitted effect of over 60% in size
Target sequence (Q9HBX9 whole entry, looked up): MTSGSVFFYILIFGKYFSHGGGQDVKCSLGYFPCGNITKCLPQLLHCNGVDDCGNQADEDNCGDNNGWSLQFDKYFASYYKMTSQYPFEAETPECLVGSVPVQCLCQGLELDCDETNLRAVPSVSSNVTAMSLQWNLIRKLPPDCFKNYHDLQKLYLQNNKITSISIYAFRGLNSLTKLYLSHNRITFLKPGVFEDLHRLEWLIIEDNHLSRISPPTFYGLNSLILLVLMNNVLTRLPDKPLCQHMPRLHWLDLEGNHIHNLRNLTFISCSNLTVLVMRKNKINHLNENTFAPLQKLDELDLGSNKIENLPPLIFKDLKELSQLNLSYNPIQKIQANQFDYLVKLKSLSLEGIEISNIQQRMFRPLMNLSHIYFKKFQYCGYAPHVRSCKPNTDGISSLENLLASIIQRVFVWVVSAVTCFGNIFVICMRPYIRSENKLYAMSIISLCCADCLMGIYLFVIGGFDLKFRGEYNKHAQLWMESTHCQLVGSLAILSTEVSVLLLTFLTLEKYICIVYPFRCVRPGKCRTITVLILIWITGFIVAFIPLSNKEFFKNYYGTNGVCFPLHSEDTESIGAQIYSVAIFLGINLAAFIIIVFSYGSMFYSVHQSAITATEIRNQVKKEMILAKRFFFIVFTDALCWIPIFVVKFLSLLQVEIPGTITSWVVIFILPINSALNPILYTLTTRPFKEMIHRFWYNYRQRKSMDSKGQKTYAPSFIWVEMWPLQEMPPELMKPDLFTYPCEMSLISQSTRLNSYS
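Agonist response is measured as cAMP accumulation in an RXFP1-transfected HEK293T line under PDE4 inhibition. Values are scaled between buffer-only and 29 nM porcine relaxin, and EC50s come from standard Hill equation fits.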
RXFP1 antagonist: blocks the human relaxin receptor RXFP1; Q9HBX9; HEK293-RXFP1, relaxin-stimulated cAMP HTRF, 30 min; hits give low values; activity change, negative = inhibition, % at 57.5 µM; actives 0.59% (n = 350,000); AID 1259400;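 active means activity change of -60% or lower, but not beyond a set lower limit; inconclusive means change between -60% and -40%, or beyond the set limit; inactive means change above -40%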
* marks the source's active call; other numbers are inactive results; ? = inconclusive; nt = not tested or not shown; ! = a repeat was not active. Unless noted, the call rests on the fitted dose curve; in most records, active means well fitted activation curve with a large enough effect; inconclusive means small, poorly fitted or top-dose-only effect; inactive means flat fitted curve, though single readings scatter. Unless noted, on the % scale 0 is the no-effect control and ±100 the full control effect.

SMILES | Chronic BCR inh | B2AR arrestin | RXFP1 ag | RXFP1 antagonist
O=C(NCc1nnc2c(C(F)(F)F)cc(Cl)cn12)c1cccnc1 | -5% | 0% | 16µM* | 4
COc1ccc(-c2cc(OC(=O)c3ccccc3Cl)c3c(C)oc(C)c3c(=O)c2)cc1OC | nt | nt | 2% | -27
C[C@H](Cc1ccccc1)Nc1ncnc2c1ncn2[C@@H]1O[C@H](CO)[C@@H](O)[C@H]1O | ? | 0% | 11µM* | nt
O=C(c1cc(Cl)nc2ccccc12)N1CCN(S(=O)(=O)c2cccc(C(F)(F)F)c2)CC1 | 0% | 0% | -1% | -77*
CN(Cc1ccco1)S(=O)(=O)c1nnc(NC(=O)c2ccccc2Cl)s1 | ? | 0% | 11µM*! | -10
O=C(N/N=C/c1ccc(O)c(O)c1O)/C(=C/c1ccc([N+](=O)[O-])cc1)NC(=O)c1ccccc1 | ? | 0% | 0% | -71*
COc1cccc2sc(N(CCN(C)C)C(=O)c3ccc4c(c3)CCCC4)nc12 | -1% | 0% | 1% | -69*
Cc1ccc(NC(=O)c2nc(S(=O)(=O)Cc3ccc(F)cc3)ncc2Cl)cc1C | nt | nt | 2% | ?
O=S1(=O)C=C(Sc2nc3cc(Cl)ccc3o2)c2ccccc21 | 6.3µM* | 5% | 1% | -23
Cc1ccc(NC(=O)Cn2c(=O)n(-c3ccccc3)c(=O)c3ccc(C(=O)NCc4ccc5c(c4)OCO5)cc32)c(C)c1 | nt | nt | 13% | nt
N#Cc1nc(-c2ccccc2F)oc1N1CCCCC1 | ? | -1% | 6% | 4
OC1(c2ccccc2)CCNCC1 | nt | nt | nt | -12
Oc1ccccc1Nc1nc(NCc2ccccc2)c2ccccc2n1 | ? | 0% | 1% | -79*
CN(C)S(=O)(=O)c1cccc(NC(=S)N/N=C/c2cc(Br)ccc2O)c1 | ? | 4% | 2% | -84*
CCN(CC)C(=O)C1CCN(S(=O)(=O)c2ccc3c(c2)CCCN3C(=O)C2CCC2)CC1 | -3% | 0% | -2% | -79*
COc1cccc(NC(=O)Cc2ccccc2)c1 | 0% | 0% | 1% | nt
Cc1ccc(C(C)OC(=O)C2(C)CCC(C(=O)O)C2(C)C)cc1 (stereo not given) | nt | nt | nt | -7
Cc1ccc(OCc2nc(-c3ccc(C(=O)NCCc4ccc(Cl)cc4)cc3)oc2C)cc1 | nt | nt | 1% | 1
Cn1c(=O)n(C)c2cc(N3CCOCC3)c(NS(=O)(=O)c3ccc(Br)cc3)cc21 | nt | nt | 1% | -9
O=C(O)CCNc1ccc(NCCC(=O)O)c2c1C(=O)c1ccccc1C2=O | ? | 0% | -115% | -63*
COc1ccccc1Oc1ccc2c(c1)C(=O)N(c1cccc3ncccc13)C2=O | -11% | 0% | 2% | -89*
Cc1cc(C(=O)COC(=O)c2ccc(NC(=O)CC#N)cc2)c(C)n1CC(F)(F)F | nt | nt | nt | -1
Cc1cccc(OCC(=O)N(Cc2ccc(C(C)(C)C)cc2)Cc2ccco2)c1 | nt | nt | -2% | -75*
COc1ccc(CCNc2nc(-c3ccc(OC)c(OC)c3)cc(C(F)(F)F)n2)cc1OC | nt | nt | 4% | nt
COc1ccc(-c2nc(-c3ccccc3)c(-c3ccc(F)cc3)[nH]2)c(OC)c1C | nt | nt | 7% | -22
SMILES | Chronic BCR inh | B2AR arrestin | RXFP1 ag | RXFP1 antagonist
COc1cc(C(=O)Nc2cccc(-c3nnc(-c4ccco4)o3)c2)ccc1OC(C)=O | ? | 0% | 4% | -65*
COc1ccccc1C1c2ccc3ccccc3c2Oc2ncn(CCCO)c(=N)c21 (stereo not given) | ? | 0% | -2% | -3
Cc1ccc(NC(=O)C2CCN(S(=O)(=O)c3c(C)noc3/C=C/N(C)C)CC2)cc1 | 3% | 0% | -2% | -112*
CC(=O)OCC1=C(C(=O)O)N2C(=O)C(NC(=O)c3ccc(F)cc3)C2SC1 (stereo not given) | 0% | 0% | 0% | 3
CN(C)CCN(Cc1ccsc1)c1ccccn1 | nt | nt | nt | 3
Cc1ccc(-n2cc(-c3ccccc3)c3c(=O)[nH]cnc32)cc1 | ? | 0% | 0% | nt
O=c1[nH]c(SCc2n[nH]c(=S)n2-c2ccccc2)nc2sc3c(c12)CCC3 | -2% | 0% | 4% | -67*
COc1ccc(N(Cc2cccs2)C(=O)c2ccc(OCC(C)C)cc2)cc1 | nt | nt | -4% | ?
O=C(O)c1ccccc1NS(=O)(=O)c1cccc(-n2sc3ccccc3c2=O)c1 | ? | -1% | -1% | -115*
Brc1cc(Br)c2ncnc(N3CCCCC3)c2c1 | -9% | 0% | 25µM* | 29
C=C(CN(C)C)C(=O)c1cc(C)ccc1C | nt | nt | nt | -109*
CCCCc1ccc(NC(=S)N2CCN(c3ccccn3)CC2)cc1 | -1% | 0% | 0% | -69*
CC(C)(C)NC(=S)NNC(=O)c1cccc(Br)c1 | ? | 6.3µM* | 0% | 7
COc1cc(-c2cc(OC)c3c(C)oc(C)c3c(=O)c2)ccc1OC(=O)c1ccc(C)cc1 | nt | nt | 0% | ?
COc1cc(CNCCO)cc(Cl)c1OCc1ccc(Cl)cc1Cl | ? | 0% | 2% | -36
Cc1ccc(Cn2c(C(=O)O)c(CNCc3ccc(OC(C)C)cc3)c3ccc(C)cc32)cc1 | nt | nt | 1% | nt
COc1ccc(N(C(=O)COc2ccc(Br)cc2)S(=O)(=O)c2ccc(C)cc2)cc1 | nt | nt | -2% | nt
Cc1nc(SCC(=O)N2CCN(C(=O)c3ccco3)CC2)c2c(C)c(C)sc2n1 | -2% | -1% | 8% | 13
CCCNC(=O)c1nnsc1S(=O)c1ccc(Cl)cc1 (stereo not given) | ? | 0% | 1% | -71*
COc1cc(OC)c(NC(=O)CC(c2cccs2)N2Cc3ccccc3C2=O)cc1Cl (stereo not given) | nt | nt | 4% | nt
CCOC(=O)N1CCN(C(=O)c2cc3c(s2)-c2ccccc2OC3)CC1 | ? | 0% | ? | nt
CCc1ccc(CNC(=O)c2cc(-c3ccc(Br)s3)nc3ccccc23)cc1 | nt | nt | ? | -10
CCOC(=O)CSc1nnc2n(-c3ccccc3)c(=O)c3c4c(sc3n12)CC(C(C)(C)C)CC4 (stereo not given) | nt | nt | 4% | -69*
Cc1cccc2c1NC(=O)/C2=C\C(=O)c1cccs1 | ? | 0% | 1% | -92*
CCc1ccc(NC(=O)CSc2nc3ncccc3[nH]2)cc1 | nt | nt | 0% | 9
O=[N+]([O-])c1ccc(C=NNC(=S)Nc2ccc(F)cc2)cc1 | nt | nt | nt | -21
COc1ccc(Br)cc1CNC(=O)Cn1nc(C)n2c(cc3cc(F)ccc32)c1=O | nt | nt | 2% | 0
CCOc1ccc(NC(=O)CSc2ccc3nnc(-c4cccnc4)n3n2)cc1 | 1% | -1% | 25µM* | 11
O=C(Nc1ccccc1)C1CCN(S(=O)(=O)c2cccs2)CC1 | 2% | 0% | 1% | -2
CCOc1cc(CNc2ccc(N(C)C)cc2)cc(Br)c1OCC(=O)NC(C)(C)C | 0% | 0% | 0% | -109*
